Sampled rows, rich in hits. Any-hit rate of the full collection: about 3.5%.
Pf apPOL inh = Pf-apPOL inhibitors, biochemical, fluorescence; Recombinant Pf-apPOL, molecular beacon fluorescence, 1.5 h; Plasmodium falciparum apicoplast DNA polymerase (apPOL); 210,000 compounds, 0.25% hits; inhibition, % at 10 µM; AID 1794808, 2022
mHTT-CaM PPI inh = mutant huntingtin-calmodulin interaction inhibitors – biochemical, AlphaScreen, primary screen; P42858; AlphaScreen His-mHTT/GST-CaM binding, luminescence; inhibition, % at 15 µM; 190,000 compounds, 3.6% hits;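 also: 0% = both proteins with DMSO and 100% = one protein alone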
Active calls of the source: *; i = inactive; nt = no result given. Rule as the data show it: active = inhibition above about 50%; inactive = the rest.

SMILES | Pf apPOL inh | mHTT-CaM PPI inh
CC(C)NC(=O)c1ccc(CN2CCN(c3ccccc3)CC2)o1 | 2 | 3
COc1ccc(OC)c(C2NC(C(=O)O)CS2)c1 (configuration not stated) | -7 | 46
CCOC(=O)Nc1nc2c(s1)CN(C(=O)c1ccco1)CC2 | 7 | -5
CC1CCc2cc(F)ccc2N1C(=O)CCCN1C(=O)c2cccnc2C1=O (configuration not stated) | -32 | 6
O=C1NC(=Nc2cccc(Cl)c2Cl)S/C1=C\c1ccco1 | -15 | 100*
Brc1ccc(CN2CCc3nc(N4CCOCC4)ncc3C2)cc1 | -2 | 1
O=C(Nc1ccc(Cl)c(Cl)c1)c1ccc(F)c(S(=O)(=O)NC2CCCC2)c1 | -3 | 65*
Fc1ccccc1CN1CCc2nc(N3CCOCC3)ncc2C1 | 0 | 6
CCN(CC)c1ccc(N2C(=O)C3C4CC(C(Br)C4Br)C3C2=O)cc1 (configuration not stated) | 0 | -4
CCOc1ccccc1NC(=O)c1c(NC(=O)CNCC2CCCO2)sc2c1CCC2 (configuration not stated) | -2 | 3
CCOc1ccc(/C=C2\SC(=N)N(c3ccc4c(c3)OCO4)C2=O)cc1OC | -6 | 11
Cc1nc2c(C(=O)NC3CC3)cnn2c(C)c1Cc1cccc(Cl)c1 | -8 | 97*
Cc1ccccc1NC(=O)c1ccc(C)c(S(=O)(=O)Nc2cccc(C(=O)O)c2)c1 | -4 | -3
O=C1CSC(=O)N1CCOc1ccc(F)cc1 | 2 | -5
CCCn1ccc2oc(C)c(C(=O)N3CCN(c4ccccc4F)CC3)c2c1=O | -3 | 17
Cc1ccc(NC(=O)c2cc([N+](=O)[O-])ccc2N2CCN(C)CC2)cc1Cl | -2 | 7
CC(=O)c1ccc(OCC(O)CN2CC(C)CC(C)C2)cc1 (configuration not stated) | -1 | -1
Cc1ccc(SCC(=O)Nc2ccc(F)cc2)cc1 | -6 | nt
COc1ccc(NC(=O)c2cc3c(CO)cnc(C)c3oc2=Nc2ccc(OC)cc2OC)cc1 | 0 | 2
CC(=O)N1CC(=O)NC(=Cc2cccnc2)C1=O | 52* | nt
COc1ccc(C(=O)NC2CC(=O)N(Cc3ccccc3)C2)c(OC)c1 (configuration not stated) | -5 | -10
Cc1cc(Cl)ccc1OCCNC(=O)c1cncc(Br)c1 | 1 | -13
O=C(CCCc1ccccc1)Nc1cccc([N+](=O)[O-])c1 | -4 | 4
CCOC(=O)c1c(C(C)(C)C)oc2ccc(OC(=O)c3cc(OC)c(OC)c(OC)c3)cc12 | 0 | -1
COc1ccc(C2Nc3ccccc3C(=O)N2c2ccc(F)c(Cl)c2)cc1 (configuration not stated) | -1 | -5
SMILES | Pf apPOL inh | mHTT-CaM PPI inh
CC(=O)OCC(OC(C)=O)C(OC(C)=O)C(OC(C)=O)C(OC(C)=O)C(=O)O (configuration not stated) | 3 | nt
Cc1cc(O)c(N=Cc2cc3c(cc2[N+](=O)[O-])OCO3)cc1C | 2 | 70*
COc1cccc(C(=O)N2CCN=C2N2CCN(c3cccc(Cl)c3)CC2)c1 | 4 | 34
Cc1n[nH]c(C)c1Sc1ccccc1N=Cc1cc(Cl)ccc1O | -6 | 31
Cc1cccc(C2=NN(c3ccccc3)[C@H](CO)[C@H]2c2ccc(Cl)cc2)c1 | -3 | 92*
O=[N+]([O-])c1ccc(N2N=C(c3ccccc3)CC2c2ccccc2O)cc1 (configuration not stated) | 2 | 99*
O=[N+]([O-])c1ccc(NCCCNS(=O)(=O)c2ccc(Cl)cc2)c(C(F)(F)F)c1 | 7 | 53*
COc1ccccc1NC(=O)C1=C(C)Nc2nc3ccccc3n2C1c1ccccc1F (configuration not stated) | 1 | 12
c1csc(C2=NN3C(C2)c2ccccc2OC32CCCC2)c1 (configuration not stated) | -1 | 56*
O=C(C1CC1)N1CCCC(c2ccnc(Nc3cccc(F)c3)n2)C1 (configuration not stated) | -3 | 16
CC(C)(C)C(=O)Nc1ccc(C(=O)NCCNC(=O)Nc2ccccc2Cl)cc1 | -2 | 0
CCCn1ccnc(N)c1=O | -3 | 3
CC(=O)Nc1ccc(C(=O)Nc2cc(C(F)(F)F)ccc2Cl)cc1 | -4 | 2
COc1cc(C2N(c3ccc(Cl)c(Cl)c3)C(=O)C3CCCN32)cc(OC)c1OC (configuration not stated) | -6 | 100*
CC1CCC2(CC1)N=C(c1ccccc1)C(=O)N2CC(=O)Nc1ccc(F)c(F)c1 (configuration not stated) | -7 | 76*
COc1cc2c(cc1OC)C(C)N(C(=O)c1cccc(Br)c1)CC2 (configuration not stated) | -2 | 17
CCn1c(SC)nnc1-c1nn(C)c2c1CN(C(=O)c1cc(C)ccc1C)CC2 | -4 | 2
Cc1cc(C)n(-c2nnc(N)nn2)n1 | nt | 2
Fc1cccc(C2CC(c3ccc(Cl)cc3)Nc3nnnn32)c1 (configuration not stated) | -2 | -1
CCN1c2cc(C)ccc2-n2cccc2C12CCN(C(=O)NCC(=O)OC)CC2 | -2 | 76*
COc1cccc(CN2CCc3c(cc(C(=O)Nc4ccccc4)n3C)C2)c1 | 0 | 59*
COc1ccc(C(=O)N2CCc3c(c(-c4nc(-c5ccccc5F)no4)nn3C)C2)cc1 | 0 | -8
O=C(Cc1c[nH]c2ncccc12)NCc1ccc(C(F)(F)F)cc1 | 86* | -10
O=C(Cc1csc(NC(=O)c2cccs2)n1)NO | 72* | 15
COc1cc(C(CCN2CCCC2)c2c(OC)cc(OC)c3c(-c4ccccc4)cc(=O)oc23)cc(OC)c1OC (configuration not stated) | -20 | 58*
SMILES | Pf apPOL inh | mHTT-CaM PPI inh
COc1cccc(/C=C2\C(=O)NN(c3ccccc3)C2=O)c1 | 2 | 6
COc1ccc(Cc2nnc(NC(=O)Nc3cccc(C(F)(F)F)c3)o2)cc1 | -10 | 3
Nc1cccc2c1NC(c1ccc(Cl)cc1)C1CCCC21 (configuration not stated) | -4 | 90*
C=CCN1C(=O)/C(=C/c2ccccc2O)SC1=Nc1ccccc1 | -6 | 49
COc1ccc2c(c1)N1CCCCC1C(C(=O)NC(C)C)C2 (configuration not stated) | 1 | -6
Cc1ccc(C(=O)N2CC(=O)Nc3ccc(Br)cc3C2c2ccccc2)cc1C (configuration not stated) | -4 | 98*
COc1ccc(CCNC(=O)CN2N=C(c3ccc(Cl)cc3)CCC2=O)cc1OC | -18 | 15
Cc1nc2c(C(=O)NCCc3ccccc3)cnn2c(C)c1Cc1ccc(F)cc1 | -4 | 80*
COc1ccc(C(=O)N2CCC(n3c(-c4ccoc4)nc4cccnc43)C2)cc1F (configuration not stated) | 4 | 63*
CCC(=O)NC(c1ccco1)c1ccc2cccnc2c1O (configuration not stated) | 3 | 100*
O=C1OCCN1C(=O)[C@H]1[C@H](c2ccc([N+](=O)[O-])cc2)C(c2cccc(Cl)c2)=NN1c1ccc(Br)cc1 | 1 | 44
Cc1cc(C)c2nc(C)cc(Nc3ccc(C(=O)O)cc3)c2c1 | -14 | 3
Cc1cc(OCC(=O)Nc2ccc(F)cc2F)nc(N2CCCCC2)n1 | -2 | -11
COc1ccc(-c2nc(C(=O)NC3CC3)cs2)c(Cl)c1 | 94* | 2
